This passage reports composite z-score and z-score results from PubChem BioAssay.

In experiment [1] the test system is Wnt5a (protein binding on small-molecule microarray). Nature of the experiment: Wnt5a binders on small-molecule microarray, primary screen, biophysical, 635/667 nm fluorescence (AID 1142).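 Note: fluorescence read at 667 nm with signal to noise per printed feature.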 To be noted: 635 nm fluorescence, higher = more signal.
Experiment [2] in a line: cell viability in Huh7 cells, primary screen, cytotoxicity control for HCV replication inhibitor project, CellTiter-Glo luminescence, basal, 48 h (AID 1143).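 Note: Huh7 hepatoma cells carrying a hepatitis C replication reporter with no stimulus; test concentration not given here.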 To be noted: Huh7 HCV replicon, higher = more signal, called active from +8 up or from −8 down. Background: In ATP-based viability assays light output follows the ATP content of the culture.
A short description of experiment [3]: P. aeruginosa biofilm formation inhibitors, primary screen, PAO1 strain, BacTiter-Glo luminescence, LB-PBS (AID 1144). As to conditions: 12 h, higher = more signal.
The nature of experiment [4]: CREB reporter modulators without forskolin, primary screen, cell-based, PC12, CRE-LacZ reporter, unstimulated (AID 1145). As to conditions: no forskolin, luminescence, 4.5 h, higher = more signal, called active from +8 up or from −8 down.
The nature of experiment [5]: CREB reporter modulators under forskolin, primary screen, cell-based, PC12, CRE-LacZ reporter, forskolin-stimulated (AID 1146).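 Note: PC12 cells with 6xCRE LacZ reporter stimulated by forskolin 10 µM; beta-galactosidase reporter signal reflecting CREB driven transcription.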 To be noted: luminescence, 4.5 h, higher = more signal, called active from +8 up or from −8 down.
The target in experiment [6] is Streptavidin (Streptomyces avidinii) (UniProt P22629). Nature of the experiment: streptavidin binders on small-molecule microarray, primary screen, artefact control for SMM compound annotation, biophysical, 635/667 nm fluorescence (AID 1147).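 Note: signal reflects streptavidin binding to arrayed compounds as a control protein.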 To be noted: streptavidin binding, higher = more signal.
Streptavidin (Streptomyces avidinii), sequence (P22629 whole entry, looked up): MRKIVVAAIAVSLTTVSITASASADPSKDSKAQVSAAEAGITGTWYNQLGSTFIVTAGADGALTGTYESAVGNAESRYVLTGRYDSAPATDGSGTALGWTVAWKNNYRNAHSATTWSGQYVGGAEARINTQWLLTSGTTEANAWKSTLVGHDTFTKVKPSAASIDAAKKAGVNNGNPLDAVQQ
The nature of experiment [7]: small-molecule binders of probe aInhba, primary screen, biochemical, small-molecule microarray, 635/667 nm fluorescence (AID 1148).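 Note: score merges 667nm spot fluorescence with signal-to-noise for antibody binding to printed compounds.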 To be noted: higher = more signal.
In experiment [8] the target is Torsin-1A (Homo sapiens) (UniProt O14656). Nature of the experiment: torsin A binders from cell lysate, primary screen, small-molecule microarray, wild-type, 635/667 nm (AID 1149). To be noted: COS7 hTOR1A-WT lysate, 635 nm fluorescence, higher = more signal.
Torsin-1A (Homo sapiens), sequence (O14656 whole entry, looked up): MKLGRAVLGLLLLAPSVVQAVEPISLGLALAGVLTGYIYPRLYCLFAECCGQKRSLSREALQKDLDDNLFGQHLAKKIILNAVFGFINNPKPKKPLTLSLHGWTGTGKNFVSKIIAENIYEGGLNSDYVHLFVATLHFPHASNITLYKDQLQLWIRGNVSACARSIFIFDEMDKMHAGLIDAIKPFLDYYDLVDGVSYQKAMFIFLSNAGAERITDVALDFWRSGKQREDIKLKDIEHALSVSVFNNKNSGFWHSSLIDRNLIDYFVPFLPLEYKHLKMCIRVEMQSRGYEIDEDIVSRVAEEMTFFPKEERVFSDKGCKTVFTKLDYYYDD
For experiment [9] the target is unchanged. Nature of the experiment: small-molecule binders of mutant TOR1A in lysate, primary screen, cell lysate, small-molecule microarray, COS7 lysate, 635/667 nm fluorescence (AID 1150).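 Note: score pools 667 nm emission and signal to noise measuring lysate protein binding.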 As to conditions: COS7 hTOR1A mutant lysate, 635 nm fluorescence, higher = more signal.
The test system of experiment [10] is Sonic hedgehog protein (Shh). In words: small-molecule binders of Shh protein, primary screen, biochemical, small-molecule microarray, 635/667 nm fluorescence (AID 1151).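 Note: Shh protein binding to compounds spotted on small-molecule microarray slides; score combines spot fluorescence intensity with signal-to-noise across triplicate slides.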 To be noted: small-molecule microarray binding, 635 nm fluorescence; higher = more signal.

Activity calls are given as the source filed them. Unless noted, the rule behind the calls is not given here.

For `COC(=O)C[C@H]1O[C@]2(C(=O)N(C)c3ccccc32)[C@@H](C)[C@@H]1[Si](C)(C)c1ccc(C)cc1`, the composite z-score in experiment [1] was 0.139; in experiment [6] it was 0.0785; in experiment [7], -0.0403; with Torsin-1A (Homo sapiens) [8], 0.559; with Torsin-1A (Homo sapiens) [9] it was 0.346; in experiment [10], 0.763. Besides, the z-score in [2] is -3.88 (inactive); in experiment [3] it was 0.92 (inactive); in experiment [4], 1.31 (inactive); in [5], -0.73 (inactive).

For `Cc1ccc(S[C@]2(C(=O)NCC(C)C)CC(=O)N(Cc3ccccc3Cl)[C@@H]2c2ccc(CO)cc2I)cc1`, the composite z-score was -0.296 in experiment [1]; -0.942 in experiment [6]; -0.176 in [7]; -0.276 in the experiment with Torsin-1A (Homo sapiens) [8]; -0.682 with Torsin-1A (Homo sapiens) [9]; 0.196 in experiment [10]. Moreover, the z-score in experiment [2] was -0.521 (inactive); in experiment [3] it was -0.505 (inactive); in [4], -0.904 (inactive); in experiment [5], 0.442 (inactive).

Turning to `NC(=O)N1C(=O)C2C(C1=O)C1C=C(c3ccc(CO)cc3)C2C(C2CC2)N1Cc1sc2ccccc2c1Cl` (stereo not given), the composite z-score in experiment [1] is 0.323; in experiment [6], 1.43; in experiment [7] it was -0.0313; with Torsin-1A (Homo sapiens) [8], 1.19; with Torsin-1A (Homo sapiens) [9], 0.83; in [10], 1.38. Further, the z-score is -3.73 (inactive) in experiment [2], 0.447 (inactive) in experiment [3], 4.42 (inactive) in experiment [4] and -1.63 (inactive) in experiment [5].

With `CCOC(=O)[C@H]1C/C=C/C[C@H](C(=O)OCC)C(=O)O[C@H]2[C@@H](OC)O[C@H](CO)[C@@H](OC(=O)Nc3ccc(OC)cc3)[C@@H]2OC1=O`, the composite z-score in [1] worked out at 0.314; in [6] it was 0.355; in [7], 0.134; in the experiment with Torsin-1A (Homo sapiens) [8], 0.494; with Torsin-1A (Homo sapiens) [9] it was 1.64; in experiment [10] it was 0.733. For the same compound, the z-score in [2] was -3.41 (inactive); in experiment [3] it was 0.29 (inactive); in [4] it was 0.484 (inactive); in experiment [5] it was 0.106 (inactive).

Consider `C#CCNC(=O)[C@H](Cc1ccccc1)NC(=O)[C@@H](N=[N+]=[N-])C(C)C`, for which the composite z-score in [1] is 0.0696; in experiment [6], -0.0247; in [7], -0.025; with Torsin-1A (Homo sapiens) [8], 0.0696; with Torsin-1A (Homo sapiens) [9] it was 0.892; in [10], 0.539. Besides, the z-score in experiment [2] was -0.0943 (inactive); in [3], 0.0632 (inactive); in experiment [4] it was 0.0918 (inactive); in experiment [5] it was -0.462 (inactive).

As for `COCCOC(=O)N1C(=O)[C@@]2(c3cc(C#Cc4ccc(OC)cc4)ccc31)[C@H](C(=O)N1CCN(c3ncccn3)CC1)[C@H]1C(=O)O[C@H](c3ccccc3)[C@H](c3ccccc3)N1[C@@H]2c1ccccc1OCCO`, the composite z-score in experiment [1] is -0.0175; in experiment [6], 0.103; in [7] it was -0.215; in the experiment with Torsin-1A (Homo sapiens) [8] it was 0.236; with Torsin-1A (Homo sapiens) [9], 0.0863; in [10] it was 1.01. Also, the z-score in experiment [2] was -0.651 (inactive); in [3], -1.1 (inactive); in experiment [4], -0.467 (inactive); in [5], -0.638 (inactive).

Consider `NC(N)=NCc1cn(CCc2c[nH]c3ccccc23)nn1`, for which the composite z-score came out at 0.131 in experiment [1]; 0.294 in experiment [6]; 0.0275 in experiment [7]; 0.607 in the experiment with Torsin-1A (Homo sapiens) [8]; 0.734 with Torsin-1A (Homo sapiens) [9]; 1.54 in experiment [10]. The z-score in [2] is -0.343 (inactive); in experiment [3], 0.845 (inactive); in experiment [4], -0.0989 (inactive); in experiment [5], 0.0771 (inactive).

As for `COc1ccc(NC(=O)O[C@H]2[C@H](OC(=O)Nc3ccc4c(c3)OCO4)[C@@H](OC(=O)Nc3ccc4c(c3)OCO4)[C@@H](OC)O[C@@H]2CO)cc1`, the composite z-score in experiment [1] was 0.201; in [6], 1.38; in [7] it was 0.277; with Torsin-1A (Homo sapiens) [8], 0.812; with Torsin-1A (Homo sapiens) [9], 1.27; in experiment [10] it was 1.27. For the same compound, the z-score in experiment [2] was -3.73 (inactive); in [3] it was -0.488 (inactive); in experiment [4], 1.85 (inactive); in experiment [5], -0.559 (inactive).

Regarding `CCCN1C(=O)[C@]2(Cc3ccccc3)N=C(c3ccc(OCCCO)cc3)O[C@@H]2c2ccccc21`, the composite z-score in experiment [1] was 1.19; in experiment [6], 0.501; in experiment [7], 0.872; with Torsin-1A (Homo sapiens) [8], 0.317; with Torsin-1A (Homo sapiens) [9] it was 0.773; in experiment [10] it was 1.84. Further, the z-score in experiment [2] is -5.27 (inactive); in experiment [3] it was -0.204 (inactive); in [4], 1.04 (inactive); in experiment [5], -1.11 (inactive).

As for `C[C@]1(C(=O)NCCN2CCOCC2)c2ccccc2C(=O)N(Cc2ccc(OC(F)(F)F)cc2)[C@H]1c1ccc(CO)cc1`, the composite z-score in experiment [1] is -0.333; in experiment [6], -0.152; in [7], -0.101; with Torsin-1A (Homo sapiens) [8] it was 0.816; in the experiment with Torsin-1A (Homo sapiens) [9] it was 0.853; in experiment [10], -0.704. In addition, the z-score was -0.653 (inactive) in experiment [2], -0.67 (inactive) in experiment [3], -0.412 (inactive) in experiment [4] and -0.51 (inactive) in experiment [5].

On to `CC1CC/C=C\[C@H]2OC34C=CCN(C(C)C)C(=O)[C@H]3N(CCCCCO)C(=O)[C@@H]4C2C(=O)O1` (stereo not given in full), for which the composite z-score in experiment [1] was -0.432; in experiment [6], -1.16; in experiment [7], -0.157; in the experiment with Torsin-1A (Homo sapiens) [8], -1.14; with Torsin-1A (Homo sapiens) [9], -0.751; in experiment [10] it was -0.375. Moreover, the z-score in experiment [2] was -0.262 (inactive); in experiment [3], 1.39 (inactive); in experiment [4] it was 1.67 (inactive); in experiment [5] it was -0.478 (inactive).

As for `COCCOC(=O)N1C(=O)[C@@]2(c3cc(C#CC4(O)CCCCCC4)ccc31)[C@H](c1ccccc1OCCO)N1[C@H](c3ccccc3)[C@H](c3ccccc3)OC(=O)[C@H]1[C@@H]2C(N)=O`, the composite z-score in experiment [1] was 0.448; in experiment [6], 0.421; in [7], -0.0494; with Torsin-1A (Homo sapiens) [8], 0.749; with Torsin-1A (Homo sapiens) [9], 0.761; in experiment [10] it was 1.97. The z-score is -6.31 (inactive) in experiment [2], 0.754 (inactive) in experiment [3], 0.245 (inactive) in experiment [4] and 0.0169 (inactive) in [5].
